# Measurements reported in PubChem BioAssay (NCI).
# This is part of a sample that, as a whole, favours compounds with a hit. Of some 83,000 tested, about 20% had one in any assay.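 Negative percent growth values reflect cell death: -40 means 40% of the cells present at the start died, and -100 means all died.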 A number with no mark means an inactive call. Active and inactive are the calls of the source. Rule for the calls: active = growth percent below 10; inactive = the rest.
# Tests used:
# Experiment in all cases: NCI-60 one-dose screen, 48 h (100 = growth as untreated, 0 = no growth, -100 = all killed)
# Conditions in all cases: 10 µM unless noted
# [1] = tested on: SK-MEL-2 melanoma
# [2] = tested on: EKVX NSCLC
# [3] = tested on: SN12C renal
# [4] = tested on: UO-31 renal
# [5] = tested on: TK-10 renal
# [6] = tested on: ACHN renal
# [7] = tested on: CAKI-1 renal
# [8] = tested on: A498 renal
# [9] = tested on: CCRF-CEM leukemia
# [10] = tested on: MOLT-4 leukemia
# [11] = tested on: SR leukemia
# [12] = tested on: RPMI-8226 leukemia
# [13] = tested on: OVCAR-8 ovarian
# [14] = tested on: OVCAR-5 ovarian
# [15] = tested on: OVCAR-4 ovarian
# [16] = tested on: SK-OV-3 ovarian
# [17] = tested on: IGROV1 ovarian
# [18] = tested on: OVCAR-3 ovarian
# [19] = tested on: HS 578T breast
# [20] = tested on: NCI/ADR-RES ovarian
Structure (SMILES),growth [1],growth [2],growth [3],growth [4],growth [5],growth [6],growth [7],growth [8],growth [9],growth [10],growth [11],growth [12],growth [13],growth [14],growth [15],growth [16],growth [17],growth [18],growth [19],growth [20]
CC(C)CCN(CCC(C)C)CC(O)c1cc2c(c3ccccc13)CCCC2 (stereo not given),76.4%,73%,68.6%,48.7%,102%,52.4%,77.2%,52.5%,65.6%,55.6%,11.8%,49.3%,81.6%,71.5%,78.2%,76.8%,64.2%,85%,80.6%,71.8%
O=C(C1CCCCC1)[C@@H]1[C@]2(C(=O)NC3CCCCC32)[C@@H]2CCCN2[C@@]12C(=O)NC1CCC(Cl)CC12 (stereo not given in full),-79.2% [100 µM] (active),-89.5% [100 µM] (active),-80% [100 µM] (active),-73% [100 µM] (active),-81.1% [100 µM] (active),-97.8% [100 µM] (active),-82.7% [100 µM] (active),-94.8% [100 µM] (active),-49% [100 µM] (active),-57.3% [100 µM] (active),-68.6% [100 µM] (active),-33.6% [100 µM] (active),-64.3% [100 µM] (active),-89.5% [100 µM] (active),-79.6% [100 µM] (active),-94.1% [100 µM] (active),-70.3% [100 µM] (active),-91.9% [100 µM] (active),-43.6% [100 µM] (active),-68.2% [100 µM] (active)
C#COc1cccc(Nc2ncnc3cc(NC(=O)[C@@H](C)Cl)ccc23)c1,27.4% [6.25 µM],36.7% [6.25 µM],22% [6.25 µM],29.2% [6.25 µM],10.6% [6.25 µM],20.8% [6.25 µM],19.4% [6.25 µM],11.8% [6.25 µM],3.09% [6.25 µM] (active),11.4% [6.25 µM],1.44% [6.25 µM] (active),-6.79% [6.25 µM] (active),11.9% [6.25 µM],25% [6.25 µM],52.8% [6.25 µM],-5.9% [6.25 µM] (active),8.48% [6.25 µM] (active),-6.96% [6.25 µM] (active),17.4% [6.25 µM],6.35% [6.25 µM] (active)
O=C(CC(=O)Nc1cccc(C(=O)O)c1)Nc1cccc(C(=O)O)c1,90.7%,101%,102%,88.5%,102%,91.6%,86.5%,104%,94.2%,103%,96%,100%,107%,101%,97.8%,106%,109%,113%,100%,106%
COc1ccc2nc(Cl)c(/C=C3\CC(c4ccccc4)=NN(c4ccccc4)C3=O)cc2c1,63.4%,67.7%,72.3%,61.7%,78.6%,18.4%,14.5%,46.9%,96.9%,79.8%,76.6%,97.3%,41.8%,93.5%,37.4%,46.5%,50.7%,74.4%,32.9%,60.2%
Cc1ccc(NC(=O)Cn2c(Br)nc3c2c(=O)n(C)c(=O)n3C)cc1,84.9%,55.5%,-30% (active),14.1%,9.94% (active),-66.6% (active),53%,-6.02% (active),40.7%,58.8%,12%,38.5%,28.4%,27.9%,-44.9% (active),5.9% (active),33.1%,-19.8% (active),8.55% (active),4.04% (active)
COc1ccc(Cn2cc(C(=O)N=Nc3c(O)[nH]c4c(C)cccc34)nn2)cc1,91.9%,107%,62.1%,14.9%,56.1%,38.2%,77.1%,101%,82.8%,83.5%,76.6%,90%,67.6%,93.6%,-28.2% (active),110%,84.8%,46.7%,84.1%,71.2%
